Source: PubChem (several laboratories)
The list is not random: actives were taken first. Their share in the collection is about 1.4%.
GLD-1 TGE inh: GLD-1/TGE RNA complex disruptors, primary screen, biochemical, fluorescence polarization | hit rate 0.44% among 320,000 | Female germline-specific tumor suppressor gld-1 (Caenorhabditis elegans), Q17339 | purified GLD-1 + fluorescein TGE RNA | inhibition, % at 5.96 µM;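 active = percent inhibition above a per-plate cutoff, the plate mean of test compounds plus 3 SD, cut at about 30% in these data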
eLon inh: inhibitors of E. coli Lon protease, primary screen, biochemical, fluorescence polarization | P0A9M0 | purified E. coli Lon protease | inhibition, % at 7.94 µM | hit rate 0.42% among 360,000 | AID 602123, 2011; in the data active = inhibition above about 13%, passing the limit was not always enough
MCL1 BIM primary: inhibitors of MCL1 binding to BIM-BH3, primary screen, biochemical, fluorescence polarization; GST-MCL1 / FITC-Bim-BH3 fluorescence polarization; AID 2057, 2009; hit rate 0.68% among 320,000; Induced myeloid leukemia cell differentiation protein Mcl-1 (Homo sapiens), Q07820; inhibition, % at 10.9 µM;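 active = inhibition above the mean inhibition of all tested compounds plus 3 SD, set per campaign, cut at about 40% in these data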;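 also: higher means more loss of mP so more displacement of Bim peptide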
Target sequence (Q07820 whole entry, looked up): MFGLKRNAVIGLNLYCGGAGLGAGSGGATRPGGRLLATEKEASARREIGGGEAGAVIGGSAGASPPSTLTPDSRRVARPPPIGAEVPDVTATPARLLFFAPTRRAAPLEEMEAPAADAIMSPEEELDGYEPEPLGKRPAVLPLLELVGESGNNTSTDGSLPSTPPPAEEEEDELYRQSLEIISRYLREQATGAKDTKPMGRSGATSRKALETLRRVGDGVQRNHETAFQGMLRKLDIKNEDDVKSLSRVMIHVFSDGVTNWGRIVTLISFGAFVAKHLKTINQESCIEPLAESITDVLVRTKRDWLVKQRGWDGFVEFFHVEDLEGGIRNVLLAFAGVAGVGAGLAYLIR
EBV gp42 block: Epstein-Barr virus gp42 inhibitors, primary screen, biochemical, uHTS, fluorescence polarization. Glycoprotein 42 (Epstein-Barr virus (strain AG876)), Q1HVG2. Fluorescence polarization binding assay, mP read-out. inhibition, % (tested at 21.74 µM). hit rate 0.42% among 220,000; in the data active = inhibition above about 50%
Target sequence (Q1HVG2 whole entry, looked up): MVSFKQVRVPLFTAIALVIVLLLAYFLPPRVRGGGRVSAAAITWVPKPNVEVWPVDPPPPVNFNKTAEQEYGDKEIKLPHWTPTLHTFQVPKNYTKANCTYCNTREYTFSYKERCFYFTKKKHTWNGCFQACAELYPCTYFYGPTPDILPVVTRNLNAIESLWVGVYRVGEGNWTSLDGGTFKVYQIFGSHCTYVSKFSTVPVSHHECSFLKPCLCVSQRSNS
MEX-5 binding: MEX-5 zinc finger RNA-binding disruptors – biochemical, C. elegans, fluorescence polarization, MLPCN library, primary screen; Zinc finger protein mex-5 (Caenorhabditis elegans), Q9XUB2; MEX-5/FITC-TCR2 RNA binding; active compounds read low; activity score (negative = inhibition of binding), % at 10 µM; hit rate 0.38% among 300,000; AID 1832, 2009;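 active = inhibition past about -25% in most replicates, and total fluorescence under double the plate's negative control median, limit read from the data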
Bcl-xL primary: inhibitors of human Bcl-xL, primary screen, biochemical, fluorescence polarization, HTS; Bcl-2-like protein 1 (Homo sapiens), Q07817; GST-Bcl-xL / FITC-Bim BH3 peptide fluorescence polarization; inhibition, % at 10.9 µM; hit rate 0.7% among 320,000;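 active = inhibition above the mean of all tested compounds plus 3 SD, cutoff set per campaign, cut at about 30% in these data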;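 also: inhibitors lower millipolarization by displacing the labeled peptide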
Numbers stand for hits; 0 = inactive; ? = inconclusive; - = not tested or not shown.

SMILES | GLD-1 TGE inh | eLon inh | MCL1 BIM primary | EBV gp42 block | MEX-5 binding | Bcl-xL primary
CN=C(c1ccco1)n1c(=S)nc(-c2ccco2)n(C)c1=S | 0 | 0 | 0 | 0 | 0 | 33.4
CCCCOc1ccc(-c2cc(C(F)(F)F)c(C#N)c(SCC(=O)O)n2)cc1 | 0 | 0 | 0 | 60 | ? | 0
Cc1ccc([N+](=O)[O-])cc1S(=O)(=O)Nc1ccc(O)c(Sc2ncn[nH]2)c1 | 0 | 0 | 0 | - | -40 | 0
CN1CCN(C(=O)c2cnc(Cc3c[nH]c4ccccc34)c(I)c2)CC1 | - | 0 | - | - | - | -
N#C/C(=C\C1=C(N2CCOCC2)C(=C\c2ccc(Cl)cc2)/CC1)C(=O)Nc1ccccc1F | 0 | 0 | 0 | 124 | 0 | 0
Cc1ccc(S(=O)(=O)N2CCCN(C)c3nc4ccccc4nc32)cc1 | 0 | 0 | 0 | - | - | 38
O=C1/C(=C\c2ccco2)SC(=S)N1c1ccc(O)cc1 | 0 | 0 | 0 | 0 | 0 | 0
COC(=O)c1ccccc1NC(=O)COC(=O)C1CCCCC1 | 0 | 0 | 0 | 0 | 0 | 0
Clc1cccc(Cl)c1C1Nc2cccc3cccc(c23)N1 | 0 | 0 | 0 | - | 0 | 0
CC(=O)C[C@H](O)CC(=O)[C@@H]1OC(=O)[C@H](C)C/C=C\Cc2ccccc21 | 0 | 0 | - | - | - | -
NC(=O)c1sc2nnc(-c3ccccc3)c(-c3ccccc3)c2c1N | 0 | 0 | 0 | 0 | -53 | 0
Cc1nnc(SCC(=O)NC(C)(C)C)n1NCc1cccc(Br)c1 | 0 | 0 | 0 | - | 0 | 0
CC(C)(C)CC(C)(C)NC(=S)Nc1ccc2nc(-c3ccccn3)c(-c3ccccn3)nc2c1 | 0 | 0 | 0 | 0 | 0 | 0
COc1ccc(NC(=O)CSCC(=O)Nc2ccc(S(=O)(=O)N3CCCC3)cc2)cc1 | 0 | 0 | 0 | - | 0 | 0
CC(C)CN1CCC(CNC(=O)CCc2nnc(Cc3c[nH]c4ccccc34)o2)CC1 | 0 | 0 | 0 | 0 | 0 | 0
CC(C)Oc1ccc(-c2nn(-c3ccccc3)cc2/C=c2\sc3ncnn3c2=O)cc1 | 0 | - | 0 | 75 | - | 0
c1ccc(NN=C(c2ccccc2)c2cccs2)cc1 | - | 0 | - | - | - | -
C[C@@H]1CN([C@@H](C)CO)S(=O)(=O)c2ccc(Br)cc2O[C@@H]1CN(C)C(=O)c1ccncc1 | - | 0 | - | - | - | -
O=C(CC[C@H]1O[C@@H](n2ccc(=O)[nH]c2=O)[C@H](O)[C@@H]1O)N[C@H](Cc1ccccc1)C(=O)NCc1cccs1 | - | 0 | - | - | - | -
CC(C)OC(=O)c1c(N)n(CCCN2CCOCC2)c2nc3ccccc3nc12 | 0 | 0 | 0 | 0 | 0 | 0
CC(=O)Nc1cccc(NC(=O)CSc2ccc(-c3ccco3)nn2)c1 | 0 | 0 | 0 | - | 0 | 0
Cc1ccc2c(c1)[C@H]1[C@H](CO2)[C@H](c2ccccc2)[C@]2(C)C(=O)N(Cc3ccc(F)cc3)CC(=O)N12 | 52.1 | 0 | - | - | - | -
CCCc1ccc(S(=O)(=O)NCc2nnc(SC)n2C)cc1 | 0 | 0 | 0 | - | 0 | 0
COC(=O)CCC(=O)OC1(C)C(=O)C2=CN(CCc3ccccn3)C(c3ccc(OC)cc3)=CC2=C(Br)C1=O (centres undefined) | 0 | 0 | 40.0 | - | ? | 36.5
COc1cc(/C=C2/S/C(=N/S(=O)(=O)c3ccccc3)NC2=O)c([N+](=O)[O-])cc1OC | 0 | 0 | 46 | 0 | 0 | 40
SMILES | GLD-1 TGE inh | eLon inh | MCL1 BIM primary | EBV gp42 block | MEX-5 binding | Bcl-xL primary
OCCN1CCN(CCCN2c3ccccc3Sc3ccc(Cl)cc32)CC1 | 0 | 0 | 0 | 0 | 0 | 0
CC1CCc2cccc3c2N1c1cc(C#N)c(C#N)cc1O3 (centres undefined) | 0 | 0 | 0 | 116 | 0 | 0
CCC(C)N1C(=O)N(c2cccc(Cl)c2)C(C)(O)CC1(C)C (centres undefined) | 0 | 0 | 0 | - | 0 | 0
CCOc1ncccc1C(=O)OCC(=O)N(CC(C)C)C1CCS(=O)(=O)C1 (centres undefined) | 0 | 0 | 0 | 0 | 0 | 91
CCCCn1c(N)c(N(CCOC)C(=O)c2ccc(-c3cccc(C(F)(F)F)c3)o2)c(=O)[nH]c1=O | 0 | 0 | 0 | - | 0 | 0
CCN1C(=O)/C(=C2/C=Cc3ccccc3N2C)OC1=S | 0 | 0 | 0 | 0 | -28.2 | 0
N#CC1=C2SCC(O)(c3ccccc3)N2C(=O)CC1c1cccs1 (centres undefined) | 0 | 0 | 0 | 0 | - | 36
O=C(O)CN1C(=O)/C(=C\c2cc(Br)ccc2OCc2ccccc2Cl)SC1=S | 0 | 0 | 57 | - | 0 | 0
CCCCOc1ccc(C2C3CN(C(=O)OCC)CC=C3C(C#N)=C(N)C2(C#N)C#N)cc1OC (centres undefined) | 0 | 0 | 0 | 0 | 0 | 0
COc1ccccc1C(=O)Nc1ccnn1C1CCN(Cc2ccn[nH]2)CC1 | 0 | 0 | 0 | - | 0 | 0
O=C(NC(Cc1ccccc1)C(=O)O)/C(=C/c1ccccc1)NC(=O)c1ccco1 (centres undefined) | 0 | 0 | 0 | - | 0 | 0
COc1ccc(OC)c(C2C3CN(C(C)C)CC=C3C(C#N)=C(N)C2(C#N)C#N)c1 (centres undefined) | 52 | 0 | 96 | 0 | -38 | 87
NC(=O)c1snnc1-c1ccccc1 | 0 | 0 | 0 | 0 | -29 | 0
CCc1cccc(C)c1NC(=O)Cn1c(NCCO)nc2ccccc21 | 0 | 0 | 0 | 0 | 0 | 0
CC(C)SCC(=O)Nc1ncc2c(n1)-c1ccccc1CC2 | 0 | 0 | 0 | 0 | 0 | 34.7
O=C(CSc1nc(-c2ccc(F)cc2)nc2c1Cc1ccccc1O2)Nc1ccc(C(=O)O)cc1 | - | 0 | - | 74 | - | -
O=C1SC(c2ccccc2)=N/C1=C/c1ccco1 | 0 | 0 | 0 | 0 | 0 | 0
Cn1c(O)c(C=Nc2ccc(N3CCOCC3)cc2)c(=O)n(C)c1=S | - | 0 | - | 112 | -27 | -
Cc1cccn2c(=O)c3cc(C(=O)NCc4ccco4)c(=N)n(CCOCCO)c3nc12 | 0 | 0 | 43 | 75 | 0 | 55
Cc1cc(C)nc(NS(=O)(=O)c2ccc(NC(=O)c3cc4c(=O)n5cccc(C)c5nc4n3C)cc2)n1 | 0 | 0 | 0 | - | 0 | 30
Cc1ccc(CNC(=O)Cc2ccc(-n3cccc3)cc2)cc1 | 0 | 0 | 0 | 0 | 0 | 0
CNC(=O)N1CCC(C(=O)c2c(C)c(C)c(C)c(C)c2C)CC1 | 0 | 0 | 0 | - | 0 | 0
O=C(CSc1ccc(C(F)(F)F)cc1[N+](=O)[O-])Nc1ccccc1 | 0 | 37 | 0 | 0 | 0 | 0
O=C(N=C1SC2CS(=O)(=O)CC2N1c1cc(Cl)ccc1Cl)C1CCCO1 (centres undefined) | 0 | 0 | 0 | - | 0 | 0
Oc1ccc(C=Nc2cccc3ncccc23)c(O)c1 | 55 | 0 | 0 | 0 | 0 | 0
C(#Cc1c(-c2ccsc2)sc2ccccc12)c1ccsc1 | 0 | 0 | - | - | - | -
COc1ccc(C(CNC(=O)c2[nH]c(C)c(C(C)=O)c2C)N2CCOCC2)cc1 (centres undefined) | 0 | 0 | 0 | - | - | 0
COc1ccc(NC(=O)c2ccc(Cl)cc2)c[n+]1[O-] | - | 0 | - | - | 0 | -
CCCCc1c(-c2ccc(OC)cc2)ncn1CCc1ccccc1OC | - | 0 | - | - | - | -
O=[N+]([O-])c1cc(CN2CCOCC2)c2cccnc2c1O | - | - | - | 87.3 | - | -
